Anaer choline gr – growth inhibitors of anaerobic choline-fed gram-negatives, minimal medium, absorbance. hit rate 0.2% among 55,000. calls only. Gram-negative bacterium anaerobic choline minimal medium; hits give low values; call rule not given here
Numbers without * were called inactive; i = inactive; + = active, no number. The entries come from a sample that favours hits as a whole.

SMILES	Anaer choline gr
CN1CCc2cccc(Cl)c2CC1	+
Cc1ccc(NC(=O)CCc2nc(C3=CCN(Cc4cccc(Cl)c4)CC3)no2)cc1F	i
COc1ccc2c(c1)C1(CCN(C(=O)NC(C)C)C1)C(=O)N2C (stereo not given)	i
CN1C2CCC1CC(OC(c1ccc(F)cc1)c1ccc(F)cc1)C2 (stereo not given)	+
O=C(COc1ccccc1F)N1CCN(Cc2cc(=O)n3nc(-c4ccccc4F)sc3n2)CC1	i
CN1CCN(c2nc3ccccc3nc2Cl)CC1	i
CCNC(=O)N1CCC2(C1)C(=O)N(C)c1ccc(OC)cc12 (stereo not given)	i
CN1[C@@H]2CC[C@H]1CC(OC1c3ccccc3CCc3ccccc31)C2 (stereo not given in full)	i
Clc1cccc(-c2cccc3c2CCNC3)c1	i
COc1ccc(S(=O)(=O)N2CCC3(C2)C(=O)N(C)c2ccc(OC)cc23)cc1 (stereo not given)	i

Screens (PubChem)
